# PP5 inh: PP5 phosphatase inhibitors, primary screen, biochemical, fluorescence; Serine/threonine-protein phosphatase 5 (Homo sapiens), P53041; purified PP5c, OMFP substrate fluorescence; inhibition, % at 6.7 µM; hit rate 0.18% among 320,000;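 active means inhibition above the campaign's mean inhibition across all tested compounds plus 3 SD, cut at about 9.5% in these data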;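 further: 0% = DMSO only and 100% = 100 µM cantharidin control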
# Target sequence (P53041 whole entry, looked up): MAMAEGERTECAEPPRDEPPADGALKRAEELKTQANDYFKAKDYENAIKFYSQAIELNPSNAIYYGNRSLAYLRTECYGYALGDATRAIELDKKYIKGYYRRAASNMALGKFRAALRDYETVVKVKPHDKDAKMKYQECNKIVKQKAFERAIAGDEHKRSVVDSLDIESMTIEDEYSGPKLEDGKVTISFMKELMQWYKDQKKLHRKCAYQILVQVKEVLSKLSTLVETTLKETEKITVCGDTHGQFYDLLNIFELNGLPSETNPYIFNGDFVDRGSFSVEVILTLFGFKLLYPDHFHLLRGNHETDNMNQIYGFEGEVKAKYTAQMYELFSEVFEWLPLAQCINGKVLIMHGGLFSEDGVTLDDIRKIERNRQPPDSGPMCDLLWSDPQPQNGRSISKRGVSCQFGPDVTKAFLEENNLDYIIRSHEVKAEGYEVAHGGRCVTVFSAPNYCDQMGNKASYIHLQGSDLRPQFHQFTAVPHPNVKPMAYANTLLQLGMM
# H9c2 protect: cardioprotection against H2O2-induced cell death, primary screen, uHTS, H9c2 cells, ATPLite luminescence | H9c2 cardiomyocytes, H2O2 injury protection, 2 h | protection from H2O2 cell death, % at 20 µM | hit rate 0.63% among 360,000 | AID 588492, 2011;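 active means compounds giving at least 50% protection of heart cells from peroxide-induced death in the single-dose screen, raw or plate-pattern-corrected value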;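 further: 0% = DMSO wells with peroxide and 100% = DMSO wells without peroxide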
# PP1 inh: PP1-alpha phosphatase inhibitors, primary screen, counter-screen for PP5 inhibitor project, biochemical, fluorescence, OMFP substrate, single point; inhibition, % at 6.7 µM; purified PP1alpha; AID 2235, 2010; hit rate 0.9% among 320,000; Serine/threonine-protein phosphatase PP1-alpha catalytic subunit (Homo sapiens), P62136;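 active means inhibition above the mean inhibition of all tested compounds plus 3 SD, computed separately for each screening campaign, cut at about 15% in these data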
# ATG4B inh: ATG4B protease inhibitors, primary screen, biochemical, fluorescence, uHTS; ATG4B cleavage of LC3-PLA2, NBD-HPC fluorescence, 1 h; hit rate 0.51% among 340,000; inhibition, % at 8.33 µM; Cysteine protease ATG4B (Homo sapiens), Q9Y4P1; in the data active means inhibition above about 40%
# PP5 conf: PP5 phosphatase inhibitors, confirmation, biochemical, fluorescence, human; shares compounds with PP5 inh; Purified PP5, fluorogenic phosphatase substrate; inhibition, % at 6.7 µM; hit rate 22% among 460; AID 2331, 2010; in the data active means inhibition above about 9.5%
# PP1 counter 3x: PP1 phosphatase inhibitors, counter-screen for PP5 inhibitor project, biochemical, fluorescence, triplicate. PP1 enzyme, fluorescent phosphatase substrate. shares compounds with PP5 inh. AID 2355, 2010. inhibition, % at 6.7 µM. hit rate 4% among 460; in the data active means inhibition above about 16%
# An asterisk follows results filed as active; / = no result shown. Shown are actives, neighbours in structure and some others; about 1.9% of the full set was active somewhere.
SMILES,PP5 inh,H9c2 protect,PP1 inh,ATG4B inh,PP5 conf,PP1 counter 3x
O=C(CC(Sc1ccc(Br)cc1)C(=O)O)c1ccc(F)cc1 (centres undefined),1.1,1.3,0.8,0.8,/,/
Cc1ccc(-c2cc(C(=O)Nc3c(C)n(C)n(-c4ccccc4)c3=O)[nH]n2)c(O)c1C,5.8,-13.9,-0.4,-2.0,/,/
Cc1ccc(S(=O)(=O)N2CCN(C(=O)CN3CCOCC3)C2C(C)C)cc1 (centres undefined),12.1*,-5.1,-5.2,-2.1,-5.8,-5.1
C=CCc1ccc(O)c(-c2cc(CC=C)ccc2O)c1,11.4*,-6.6,6.4,-13.0,3.2,5.9
Cn1c(=O)c2c(nc(SCC(=O)NCc3ccc4c(c3)OCO4)n2Cc2ccccc2)n(C)c1=O,-3.1,3.4,-16.6,-8.1,/,/
COc1cc(/C=C/c2ccc3c(Br)cc(Br)c(O)c3n2)ccc1O,-1.5,41.0,4.7,-6.3,/,/
CCOC(=O)Cc1csc(SCC(=O)Nc2oc(C)c3c(C)n[nH]c(=O)c23)n1,0.3,7.2,-0.5,-2.0,/,/
CCOC(=O)C1CCN(c2cc3c(cc2NC(=O)c2ccccc2OCC)n(C)c(=O)n3C)CC1,-3.2,36.1,5.7,14.3,/,/
Cc1ccc(Cl)cc1NC1=C/C(=N\S(=O)(=O)c2cccs2)c2ccccc2C1=O,10.6*,-18.4,2.4,-1.4,42.3*,11.3
CC(=O)c1cn(CC(=O)NCc2ccco2)c2ccccc12,1.6,-7.5,-1.4,-11.8,/,/
COCC1CCCC1OS(N)(=O)=O (centres undefined),4.4,2.4,-2.9,5.3,/,/
O=C(Nc1ccc(C(O)(C(F)(F)F)C(F)(F)F)cc1)c1ccc(Cl)c([N+](=O)[O-])c1,11.1*,-21.0,4.6,-3.7,6.2,6.0
CC(=O)C(C(C)=O)C1(O)C(=O)c2ccccc2C1=O,14.3*,3.1,3.4,12.1,38.4*,3.3
COc1ccccc1NC(=O)CSc1nnc(CC(=O)Nc2ccccc2F)n1C,-4.9,-10.8,-2.6,-12.7,/,/
O=C(NC1CCCCCC1)C1c2ccccc2C(=O)N1Cc1ccco1 (centres undefined),10.8*,-1.7,-1.4,-4.9,-4.7,-3.8
COc1ccc(C(CNC(=O)C(CCSC)NC(=O)c2ccccc2Cl)N2CCCCC2)cc1 (centres undefined),0.6,0.2,-4.2,-7.2,/,/
COc1cc2c(cc1OC)C(c1cccs1)N(C(=O)C(C)C)CC2 (centres undefined),9.9*,4.3,0.0,-15.1,-5.1,-5.3
C=CCNc1nc2c(c(=O)[nH]c(=O)n2C)n1CC(O)COc1ccc2ccccc2c1 (centres undefined),/,-4.9,/,0.9,/,/
O=C(N=C1SC2CS(=O)(=O)CC2N1c1ccc(Cl)c(Cl)c1)C1CCCO1 (centres undefined),-1.7,-2.4,-0.9,-3.3,/,/
CCOc1ccc(NC(=S)Nc2ccc3nsnc3c2)cc1,11.6*,-19.1,10.5,14.4,49.2*,3.0
CSc1ccc(CCNC(=O)Cn2ncc3c([nH]c4ccccc43)c2=O)cc1,-8.4,-4.4,-4.4,-1.8,/,/
COC(=O)CCC(=O)OC1(C)C(=O)C=C2C=C(C3CC3)N(CC3CC3)C=C2C1=O (centres undefined),11.8*,-3.7,0.5,-3.6,37.2*,13.8
Cc1ccc(Sc2ccc(N)cn2)cc1,13.7*,-1.8,2.1,-2.7,-4.3,-3.1
COc1cccc(-c2cc(C(=O)Nc3cnn(Cc4ccc(F)cc4)c3)no2)c1,13.6*,-1.9,-2.6,7.2,-0.4,-3.7
COc1ccc(/C=N/Nc2cc(N3CCCC3)nc(N3CCCC3)n2)cc1,16.0*,-21.7,6.3,11.0,33.5*,17.5*
SMILES,PP5 inh,H9c2 protect,PP1 inh,ATG4B inh,PP5 conf,PP1 counter 3x
Cc1cc(C)c2nc(C)cc(Nc3ccc(C(=O)N4CCOCC4)cc3)c2c1,10.7*,4.4,0.7,-7.8,-4.3,-4.3
O=C(CN1C(=O)S/C(=C\c2ccc(Cl)cc2)C1=O)NC1C=CS(=O)(=O)C1 (centres undefined),1.6,3.5,-1.6,7.2,/,/
CC(C)Sc1nsc2nc(=O)c(/C=C3\C=Nc4ccccc43)c(N)n12,14.1*,-2.3,-3.6,22.1,0.3,0.9
CCOCCCNC(=O)Cn1cnc2c(cnn2-c2ccc(C)c(C)c2)c1=O,0.5,-0.5,1.9,-2.5,/,/
O=C(Nc1ccc(Nc2ccccc2)cc1)c1cccc(F)c1,9.8*,-9.5,-1.0,-1.7,3.1,1.9
O=C(C1CCN(S(=O)(=O)c2cccs2)CC1)N1CCCC(C(F)(F)F)C1 (centres undefined),2.5,-0.1,-1.9,2.5,/,/
CC(C)CCn1c(N)c(S(=O)(=O)c2cccs2)c2nc3ccccc3nc21,10.2*,-16.1,3.2,2.7,6.9,3.6
COc1ccc(C(CNC(=O)c2cc(S(=O)(=O)N3CCCC3)ccc2Cl)N2CCCC2)cc1 (centres undefined),0.6,2.8,-2.9,5.1,/,/
Cc1cc(OCC(=O)c2ccc(Br)cc2)ccc1N1C(=O)CCC1=O,12.8*,3.9,-1.7,-12.9,-5.7,-2.9
COC(=O)c1cc(S(=O)(=O)N2CCN(Cc3ccccc3)CC2)cn1C,1.9,-7.4,1.7,-4.8,/,/
CCC1CSC(Nc2ccc(C(=O)/C=C/c3ccc(OC)c(OC)c3)cc2)=N1 (centres undefined),2.5,-7.2,4.2,17.9,/,/
CC(C)=CC(=O)N1CCCc2ccccc21,9.7*,-0.8,6.7,4.8,-4.4,-6.0
N=c1c2c(-c3ccccc3)c(-c3ccccc3)oc2ncn1CCCN1CCOCC1,0.5,9.6,-0.9,-23.3,/,/
Cc1ccc(S(=O)(=O)CCc2ccncc2)cc1,-0.4,-6.2,-1.3,3.7,/,/
COc1cccc(C(C[N+](=O)[O-])c2c(C)[nH]n(-c3ccccc3)c2=O)c1 (centres undefined),12.0*,-1.4,2.2,-4.5,-0.7,-1.9
Cc1ccc(/C=C/C(=O)OCC(=O)c2ccc3c(c2)NC(=O)CO3)o1,/,-3.1,/,-9.0,/,/
CCOC(=O)c1sc(NC(C)=O)nc1C,-1.6,-7.4,1.8,-2.9,/,/
Cn1cccc1C(=O)NNC(=O)COc1ccccc1F,3.1,1.4,-0.7,-3.0,/,/
Oc1ccc(N=Nc2n[nH]c(-c3ccccc3)n2)cc1,0.5,-8.2,-0.5,-4.5,/,/
O=C(O)CCCN1C(=O)C2C3CCC(O3)C2C1=O (centres undefined),16.9*,-8.5,5.0,-11.0,7.2,4.1

# Bioassay records from PubChem.
